From PubChem BioAssay (Tox21)
Results filed as inconclusive are left out. Activity calls are given as the source filed them. Unless noted, the call rests on the fitted dose curve; in most records, active means well fitted curve in the direction sought with a large enough effect in the repeat runs; inconclusive means weak or mixed curves; inactive means no such curve, though single readings can be large; an effect the other way counts as inactive or inconclusive. Positions of bridges follow the written chain, without caps; N, C: chain ends. Non-standard residues stand in square brackets, D forms with d. Residues, ends and D or L forms follow the SMILES beside them. Orn = NCCC[C@H](N)C(=O)O; Mpa = O=C(O)CCS

Legend:
[1] = qHTS assay to test for compound auto fluorescence at 535 nm (green) in HEK293 cells (AID 720680)
[2] = qHTS assay to test for compound auto fluorescence at 460 nm (blue) in HEK293 cell free culture (AID 720681)
How it was run: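 Compounds were added to cell-free DMEM with 10% FBS and fluorescence read directly. The blue channel used 405 nm excitation and 460 nm emission, with triamterene as the reference fluorophore.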

[3] = qHTS assay to test for compound auto fluorescence at 535 nm (green) in HEK293 cell free culture (AID 720682)
How it was run: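 DMEM + 10% FBS, cell-free; cpd or DMSO pinned in; Ex485/Em535 read; output as fluorescein-equivalent signal.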

[4] = qHTS assay to test for compound auto fluorescence at 590 nm (red) in HEK293 cell free culture (AID 720683)
How it was run: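 Cell-free wells of DMEM with 10% FBS received compound, and intrinsic fluorescence was read at excitation/emission 540/590 nm. Values expressed as equivalence to Rose Bengal sodium.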

[5] = qHTS assay to test for compound auto fluorescence at 590 nm (red) in HepG2 cell free culture (AID 720684)
How it was run: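 Compound was pinned into wells holding MEM with 10% FBS and no cells, and red fluorescence was read at Ex/Em 540/590 nm. Signal is expressed as auto fluorescence equivalency relative to Rose Bengal sodium.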

[6] = qHTS assay to test for compound auto fluorescence at 460 nm (blue) in HepG2 cell free culture (AID 720685)
How it was run: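 Compound (23 nL) or DMSO pinned into cell-free MEM with 10% FBS; blue fluorescence read at 405/460 nm excitation/emission, expressed as auto-fluorescence equivalency to triamterene.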

[7] = qHTS assay to test for compound auto fluorescence at 535 nm (green) in HepG2 cell free culture (AID 720686)
[8] = qHTS assay to test for compound auto fluorescence at 460 nm (blue) in HepG2 cells (AID 720687)
How it was run: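 HepG2 cells in MEM with 10% FBS, attached overnight at 37 C, were exposed to compound or DMSO for 1 hr at 37 C, 5% CO2. Blue fluorescence was read at 405/460 nm, with triamterene as reference fluorophore.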

[9] = biological target: Glucocorticoid receptor (Homo sapiens) (UniProt P04150); test: qHTS assay to identify small molecule agonists of the glucocorticoid receptor (GR) signaling pathway (AID 720691; active means well fitted activation curve with a large enough effect in the signal ratio in the repeat runs, not every such curve was filed as active; the % refers to the signal ratio); conditions: GR-bla HeLa, beta-lactamase reporter ratio, 18 h; activation: at 62.4 µM (top of the series)
Sequence of Glucocorticoid receptor (Homo sapiens) (P04150 whole entry, looked up): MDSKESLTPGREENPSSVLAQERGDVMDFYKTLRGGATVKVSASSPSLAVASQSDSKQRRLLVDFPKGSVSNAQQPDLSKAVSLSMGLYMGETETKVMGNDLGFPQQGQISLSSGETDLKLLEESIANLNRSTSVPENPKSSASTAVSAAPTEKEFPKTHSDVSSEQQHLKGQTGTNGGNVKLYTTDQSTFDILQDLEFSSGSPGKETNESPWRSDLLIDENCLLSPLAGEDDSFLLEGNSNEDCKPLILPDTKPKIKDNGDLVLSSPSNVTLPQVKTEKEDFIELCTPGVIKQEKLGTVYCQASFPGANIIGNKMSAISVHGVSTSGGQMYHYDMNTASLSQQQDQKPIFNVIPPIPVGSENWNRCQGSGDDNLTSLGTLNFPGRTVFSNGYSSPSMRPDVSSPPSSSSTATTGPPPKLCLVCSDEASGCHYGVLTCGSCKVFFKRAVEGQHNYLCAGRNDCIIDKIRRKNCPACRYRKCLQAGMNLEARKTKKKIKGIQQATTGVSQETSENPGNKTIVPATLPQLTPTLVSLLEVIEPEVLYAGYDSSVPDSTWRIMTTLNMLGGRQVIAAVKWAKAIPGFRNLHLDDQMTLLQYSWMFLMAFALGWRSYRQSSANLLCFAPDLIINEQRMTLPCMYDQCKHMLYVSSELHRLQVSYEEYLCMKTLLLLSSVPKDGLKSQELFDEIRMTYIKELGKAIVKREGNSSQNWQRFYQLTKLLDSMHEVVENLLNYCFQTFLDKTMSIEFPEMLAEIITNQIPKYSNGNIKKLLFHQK
How it was run: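 Beta-lactamase reporter activity, read as fluorescence intensity, was measured in GR-bla HeLa cells exposed to compounds for 18 h at 37 C and then loaded with LiveBLAzer B/G FRET substrate for 2 h at room temperature.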

[10] = biological target: Glucocorticoid receptor (Homo sapiens) (UniProt P04150); test: qHTS assay to identify small molecule antagonists of the glucocorticoid receptor (GR) signaling pathway (AID 720692; active means well fitted inhibition curve with a large enough effect in the signal ratio in the repeat runs, not every such curve was filed as active; the % refers to the signal ratio)
How it was run: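 Fluorescence from cleaved LiveBLAzer B/G FRET substrate reports GRE-driven beta-lactamase in HeLa cells; compounds are tested against 5 nM dexamethasone (final) over 18 h at 37 C, substrate incubation 2 h at room temperature.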

[11] = qHTS assay to identify small molecule antagonists of the glucocorticoid receptor (GR) signaling pathway - cell viability counter screen (AID 720693); further: nearly all actives have a fitted effect of over 55% in size
[12] = qHTS assay for identifying genotoxic compounds that show differential cytotoxicity against isogenic chicken DT40 cell lines with known DNA damage response pathways - wild type cell line (AID 743012); further: nearly all actives have a fitted effect of over 60% in size
How it was run: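 Quantitative HTS on parental DT40 cells: 40 h compound treatment at 37 C/5% CO2, with viability then determined by CellTiter-Glo luminescence. Values serve as the DNA repair-proficient reference for differential cytotoxicity.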

[13] = qHTS assay for identifying genotoxic compounds that show differential cytotoxicity against isogenic chicken DT40 cell lines with known DNA damage response pathways - Rev3 mutant cell line (AID 743014); further: nearly all actives have a fitted effect of over 55% in size
[14] = qHTS assay for identifying genotoxic compounds that show differential cytotoxicity against isogenic chicken DT40 cell lines with known DNA damage response pathways - Rad54/Ku70 mutant cell line (AID 743015); further: nearly all actives have a fitted effect of over 60% in size
[15] = qHTS assay to identify small molecule antagonists of the androgen receptor (AR) signaling pathway - cell viability counter screen (AID 743033; further: nearly all actives have a fitted effect of over 45% in size)
[16] = qHTS assay to identify small molecule antagonists of the androgen receptor (AR) signaling pathway using the MDA cell line - cell viability counter screen (AID 743041; further: nearly all actives have a fitted effect of over 45% in size)
How it was run: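 MDA-kb2 AR-luc cells (MMTV-luciferase, AR/GR responsive) treated with compounds plus R1881 agonist for 16 h at 37C. CellTiter-Fluor added at 15.5 h; fluorescence read after 30 min in the same wells.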

[17] = biological target: Androgen receptor (Homo sapiens) (UniProt P10275); test: qHTS assay to identify small molecule antagonists of the androgen receptor (AR) signaling pathway (AID 743035; active means well fitted inhibition curve with a large enough effect in the signal ratio in the repeat runs, not every such curve was filed as active; the % refers to the signal ratio)
Sequence of Androgen receptor (Homo sapiens) (P10275 whole entry, looked up): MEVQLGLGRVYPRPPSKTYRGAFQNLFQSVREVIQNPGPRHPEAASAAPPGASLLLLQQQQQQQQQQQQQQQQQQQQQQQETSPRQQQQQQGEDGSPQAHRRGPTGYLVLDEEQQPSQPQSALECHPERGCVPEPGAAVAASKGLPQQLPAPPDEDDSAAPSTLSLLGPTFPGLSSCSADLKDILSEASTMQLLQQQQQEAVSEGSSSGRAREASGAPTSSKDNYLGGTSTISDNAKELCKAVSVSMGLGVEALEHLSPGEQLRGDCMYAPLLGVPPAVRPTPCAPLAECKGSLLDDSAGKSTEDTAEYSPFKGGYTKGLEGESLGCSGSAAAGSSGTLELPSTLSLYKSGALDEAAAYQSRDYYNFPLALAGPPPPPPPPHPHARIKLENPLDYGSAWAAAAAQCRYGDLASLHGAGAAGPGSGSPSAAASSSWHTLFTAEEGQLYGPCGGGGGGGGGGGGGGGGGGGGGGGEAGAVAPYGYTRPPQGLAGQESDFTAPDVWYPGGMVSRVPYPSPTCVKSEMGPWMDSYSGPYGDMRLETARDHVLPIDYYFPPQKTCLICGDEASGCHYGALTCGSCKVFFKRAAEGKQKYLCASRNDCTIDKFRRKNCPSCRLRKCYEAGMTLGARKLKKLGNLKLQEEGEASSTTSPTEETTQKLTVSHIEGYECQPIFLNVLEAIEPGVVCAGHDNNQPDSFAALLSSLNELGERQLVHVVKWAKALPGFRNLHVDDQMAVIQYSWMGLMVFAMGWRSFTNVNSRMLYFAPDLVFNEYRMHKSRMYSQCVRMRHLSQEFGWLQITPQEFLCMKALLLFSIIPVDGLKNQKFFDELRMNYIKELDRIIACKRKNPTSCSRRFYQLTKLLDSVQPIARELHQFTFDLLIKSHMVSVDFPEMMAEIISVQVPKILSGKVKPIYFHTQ
How it was run: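 Cell line: GeneBLAzer AR-UAS-bla GripTite (HEK293). Stimulus: R1881 added after compound. Exposure: 16 h, 37C, 5% CO2. Readout: LiveBLAzer B/G FRET fluorescence after 2 h at room temperature.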

[18] = biological target: Androgen receptor (Homo sapiens) (UniProt P10275); test: qHTS assay to identify small molecule agonists of the androgen receptor (AR) signaling pathway (AID 743036; active means well fitted activation curve with a large enough effect in the signal ratio in the repeat runs, with a control signal flat, not every such curve was filed as active; the % refers to the signal ratio)
How it was run: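 Screening used 2,000 AR-bla HEK293 cells per well, treated 16 h at 37C with test compounds in DMSO alongside positive and DMSO-only controls; beta-lactamase activity was then read by LiveBLAzer B/G FRET fluorescence after 2 h at room temperature.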

[19] = biological target: Androgen receptor (Homo sapiens) (UniProt P10275); test: qHTS assay to identify small molecule agonists of the androgen receptor (AR) signaling pathway using the MDA cell line (AID 743040; further: nearly all actives have a fitted effect of over 20% in size)
How it was run: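 MDA-kb2 breast carcinoma cells carrying MMTV-luciferase (responsive to AR and GR), plated 5 h then treated 16 h with compounds at 37C, 0% CO2. Read-out was ONE-Glo luminescence after 30 min at room temperature.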

[20] = biological target: Androgen receptor (Homo sapiens) (UniProt P10275); test: qHTS assay to identify small molecule antagonists of the androgen receptor (AR) signaling pathway using the MDA cell line (AID 743042; further: nearly all actives have a fitted effect of over 55% in size)
How it was run: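 MDA-kb2 breast carcinoma cells carrying MMTV-luciferase (AR/GR responsive) were co-treated with compounds and the agonist R1881 for 16 h at 37C. Inhibition read as ONE-Glo luminescence; CellTiter-Fluor fluorescence measured in parallel for cytotoxicity.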

Measured: Potency

CCOC(=O)CN[C@@H](C(=O)N1CC[C@H]1C(=O)NCc1ccc(/C(N)=N/O)cc1)C1CCCCC1
not listed: [17] | [18] | [19] | [20]
inactive: all other assays above

CCCCCCCCCCCCCCCCCCCCCCO
not listed: [17] | [18] | [19] | [20]
inactive: all other assays above

C[Se]CCC(N)C(=O)O (centres undefined)
not listed: [16] | [17] | [18] | [19] | [20]
inactive: all other assays above

Cc1ccccc1OCC(O)CNCCOc1ccc(C(N)=O)cc1 (centres undefined)
not listed: [17] | [18] | [19] | [20]
inactive: all other assays above

CC(C)C[C@H](NC(=O)[C@@H](Cc1c[nH]c2ccccc12)NC(=O)[C@H](Cc1ccc(O)cc1)NC(=O)[C@H](CO)NC(=O)[C@H](Cc1c[nH]c2ccccc12)NC(=O)[C@H](Cc1cnc[nH]1)NC(=O)[C@@H]1CCC(=O)N1)C(=O)N[C@@H](CCCN=C(N)N)C(=O)N1CCC[C@@H]1C(=O)NCC(N)=O
not listed: [16] | [17] | [18] | [19] | [20]
inactive: all other assays above

COc1cc(C[C@@H]2NCCc3cc(O)c(O)cc32)cc(OC)c1OC
not listed: [17] | [18] | [19] | [20]
inactive: all other assays above

CCOc1ccc(C[C@H]2NC(=O)CCSSC[C@@H](C(=O)N3CCC[C@H]3C(=O)N[C@@H](CCCN)C(=O)NCC(N)=O)NC(=O)[C@H](CC(N)=O)NC(=O)[C@H]([C@@H](C)O)NC(=O)[C@H]([C@@H](C)CC)NC2=O)cc1 ([Mpa][dY](Et)ITNCP[Orn]G-NH2; disulfide 1-6)
inactive: all assays above
